sPLA2-III inh: human group III sPLA2 inhibitors, primary screen, biochemical, QFRET, BODIPY PC-A2 liposome substrate | Group 3 secretory phospholipase A2 (Homo sapiens), Q9NZ20 | QFRET BODIPY PC-A2 liposome hydrolysis, fluorescence | inhibition, % at 12.2 µM | 370,000 compounds, 0.56% hits | AID 743126, 2013;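 active = inhibition above mean plus 3 SD of compounds lying within the high and low control bounds, cut at about 19% in these data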;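 note: 0% = median of test compound wells and 100% = no enzyme DMSO wells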
PLCb3 inh: human PLC-beta3 inhibitors, primary screen, biochemical, fluorescence; inhibition, % at 12.2 µM; Purified PLC-beta3, fluorogenic substrate; 370,000 compounds, 0.18% hits; AID 720704, 2013;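 note: 0% = median of compound wells on plate and 100% = full blocker control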
PLCg1 inh: PLC-gamma1 enzyme inhibitors, primary screen, biochemical, fluorescence, purified enzyme | 1-phosphatidylinositol 4,5-bisphosphate phosphodiesterase gamma-1 (Homo sapiens), P19174 | fluorogenic substrate | inhibition, % at 12.2 µM | 370,000 compounds, 0.84% hits | AID 720700, 2013; in the data active = inhibition above about 9.5%
Target sequence (P19174 whole entry, looked up): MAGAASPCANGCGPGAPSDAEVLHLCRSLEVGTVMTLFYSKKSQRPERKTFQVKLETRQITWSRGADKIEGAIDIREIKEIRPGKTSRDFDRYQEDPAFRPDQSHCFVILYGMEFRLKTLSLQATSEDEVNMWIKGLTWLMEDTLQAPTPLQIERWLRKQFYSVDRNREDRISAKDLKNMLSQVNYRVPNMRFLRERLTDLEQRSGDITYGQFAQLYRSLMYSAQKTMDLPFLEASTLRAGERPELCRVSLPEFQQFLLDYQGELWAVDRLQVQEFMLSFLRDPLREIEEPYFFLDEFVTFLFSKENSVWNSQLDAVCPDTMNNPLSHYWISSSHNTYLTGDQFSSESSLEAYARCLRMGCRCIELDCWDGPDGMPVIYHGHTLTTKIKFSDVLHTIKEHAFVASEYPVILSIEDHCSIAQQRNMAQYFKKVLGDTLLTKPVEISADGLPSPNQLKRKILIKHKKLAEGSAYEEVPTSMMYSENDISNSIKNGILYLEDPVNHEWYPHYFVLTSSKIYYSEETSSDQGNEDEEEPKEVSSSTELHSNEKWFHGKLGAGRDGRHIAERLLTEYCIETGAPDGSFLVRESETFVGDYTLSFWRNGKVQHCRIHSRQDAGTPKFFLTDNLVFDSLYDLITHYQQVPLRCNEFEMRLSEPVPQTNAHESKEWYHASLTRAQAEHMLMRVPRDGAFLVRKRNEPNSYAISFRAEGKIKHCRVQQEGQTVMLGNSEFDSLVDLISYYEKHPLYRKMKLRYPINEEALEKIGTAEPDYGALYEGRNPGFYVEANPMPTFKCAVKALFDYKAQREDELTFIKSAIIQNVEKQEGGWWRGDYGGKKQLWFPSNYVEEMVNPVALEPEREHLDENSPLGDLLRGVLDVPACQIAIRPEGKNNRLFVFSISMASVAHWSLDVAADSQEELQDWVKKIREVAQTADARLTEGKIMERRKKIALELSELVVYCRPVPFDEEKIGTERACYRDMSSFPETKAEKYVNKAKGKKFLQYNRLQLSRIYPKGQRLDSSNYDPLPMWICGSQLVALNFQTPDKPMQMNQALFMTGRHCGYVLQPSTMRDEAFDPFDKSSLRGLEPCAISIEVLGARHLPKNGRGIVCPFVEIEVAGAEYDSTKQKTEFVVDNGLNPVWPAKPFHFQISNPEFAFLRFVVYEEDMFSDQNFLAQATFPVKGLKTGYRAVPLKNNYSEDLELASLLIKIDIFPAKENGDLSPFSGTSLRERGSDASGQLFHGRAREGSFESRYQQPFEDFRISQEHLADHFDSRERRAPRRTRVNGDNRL
DAGLB inh: DAGLB lipase inhibitors, primary screen, biochemical, fluorescence, HTS. Diacylglycerol lipase-beta (Homo sapiens), Q8NCG7. HEK293T DAGLB membrane lysate, EnzChek fluorogenic substrate. inhibition, % at 5.17 µM. 340,000 compounds, 0.059% hits. AID 504411, 2011; in the data active = inhibition above about 34%;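 note: 0% = enzyme with vehicle and 100% = wells lacking enzyme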
PLCgamma1 ctr: PLC-gamma1 enzyme inhibitors, counter-screen for PLC-beta3 inhibitor project, biochemical, fluorescence. shares compounds with PLCg1 inh. purified PLC-gamma1, fluorogenic substrate. inhibition, % at 12.3 µM. 3,300 compounds, 3.1% hits. AID 743258, 2014; in the data active = inhibition above about 9.5%
PLCbeta3 conf: PLC-beta3 inhibitor confirmation, biochemical, fluorescence, purified enzyme; 3,300 compounds, 1% hits; AID 743261, 2014; fluorogenic substrate fluorescence; shares compounds with PLCg1 inh; inhibition, % at 12.3 µM
* hit, by the source's call; / = no result shown. Only some compounds are listed: those with a hit (about 1.5% of all), similar ones and a draw of the others. Cut-off read from the data, not from the text of the source, unless noted: active = inhibition above about 11%; inactive = the rest.

SMILES	sPLA2-III inh	PLCb3 inh	PLCg1 inh	DAGLB inh	PLCgamma1 ctr	PLCbeta3 conf
Cc1ccc(N(CC(=O)NC2CCCC2)C(=O)CCC(=O)Nc2nc(C)cs2)cc1	5	-8	9.6*	0	-2	4
CC(C)c1ccc(OC[C@@H](O)CN2CCC(C(O)(c3ccccc3)c3ccccc3)CC2)cc1	-29	5	2	/	/	/
CCOC(=O)[C@]12CCCC=C1N(CCCOC)C(=O)[C@@H]2CC(=O)NCc1ccc(OC)c(OC)c1	15	-1	-1	/	/	/
C[C@H]1CCC(=O)N([C@H](COc2ccccc2)Cc2ccccc2)CC1	4	2	11*	-10	-9	-3
CN(C)c1ccc(O)c2c1CC1CC3[C@@H](N(C)C)C(=O)C(C(N)=O)=C(O)[C@]3(O)C(=O)C1=C2O (stereo partly drawn)	-8	1	17*	8	-3	-7
Cc1ccc(S(=O)(=O)N2CCCCC2)cc1C(=O)Nc1ccc(N2CCOCC2)cc1	4	2	12*	3	-6	-4
O[C@H](COc1ccccc1)CN1CCC(C(O)(c2ccccc2)c2ccccc2)CC1	-17	12*	5	/	-4	-1
O=C(NCCCN1CCCC1=O)NC1CCCCC1	5	11*	5	0	-2	-1
COc1ccc(Br)cc1/C=N/n1c(COc2ccccc2)n[nH]c1=S	3	-3	11*	1	-49	-43
COc1ccc(-n2c(C)nn(C)c2=O)cc1	-5	8	9.9*	-3	-9	-2
Cc1cc(C(F)F)n2nc(C(=O)Nc3ccc(S(=O)(=O)N4CCCCCC4)cc3)nc2n1	9	6	9.9*	-1	-4	-4
CC(C)NC(=S)NN=C1c2ccccc2-c2ccccc21	5	-16	-11	-5	/	/
c1ccc(Cn2ncc3c(N4CCN(c5ccccc5)CC4)ncnc32)cc1	0	1	11*	/	-6	-5
CCc1nc2c(OC)cccn2c1N(C)C(=O)c1ccccc1F	6	-6	-11	/	/	/
CCCS(=O)(=O)N1CCC(C(=O)NCCN2CCC(Cc3ccccc3)CC2)CC1	-4	13*	15*	0	-5	-5
COC(=O)C(C(=O)OC)[C@H]1C=C[C@@H](C(=O)NS(=O)(=O)c2ccc(C)cc2)N(C(C)=O)C1	5	0	81*	/	76*	-4
Cc1oc(C)c(C(N)=O)c1C(N)=O	8	11*	7	-2	-6	-3
O=C(CN1C(=O)NC2(CCCCCCC2)C1=O)NCc1ccc(Cl)cc1	2	-4	12*	1	-5	-3
FC(F)(F)C1=CC(c2ccc(Cl)cc2)=NCCN1	5	4	11*	1	7	6
CCOC(=O)N1CCN(C(=O)c2ccc(CS(=O)Cc3ccccc3Cl)o2)CC1 (stereo not drawn)	0	-6	9.9*	-4	-2	3
Cc1ccc(OCCn2c(CCNC(=O)C3CCCCCC3)nc3ccccc32)cc1	2	12*	17*	/	9.6*	6
COC(=O)[C@]12C[C@H](CC(=O)NCc3cccc(C(F)(F)F)c3)C(=O)N(Cc3ccco3)C1=C[C@H](C(C)(C)C)O[C@@H]2C	-5	1	-1	/	/	/
COc1cccc(CNn2c(-c3cccc(C)c3)nc3ccccc3c2=O)c1	-4	11*	5	-13	-8	-7
CCOC(=O)[C@@H]1c2[nH]c3ccccc3c2C[C@@]2(C(=O)OC)C=CCN12	15	-57	-37	/	/	/
O=C(CNC(=O)OCc1ccccc1)NC1(C(=O)O)CCCC1	2	4	1	1	/	/
SMILES	sPLA2-III inh	PLCb3 inh	PLCg1 inh	DAGLB inh	PLCgamma1 ctr	PLCbeta3 conf
Cc1nn(CCOc2ccccc2)c(=O)n1-c1ccc(F)cc1	14	0	11*	-1	-4	-2
O=C(OCC#CCSc1nnc(-c2ccc3ccccc3c2)o1)c1cccs1	-20	-1	-1	/	/	/
Cc1cc(Cl)ccc1OC(C)C(=O)N1CCCN(C(=O)C(C)Oc2ccc(Cl)cc2C)CC1 (stereo not drawn)	-31	4	10*	-8	-5	-4
COc1ccc(-n2c(SCC(=O)Nc3ccc(S(=O)(=O)Nc4nccs4)cc3)nnc2-c2cccs2)cc1	-43	-17	-11	/	/	/
Cc1ccc(OCCN2C(=O)C(=O)c3cc(C)ccc32)cc1	12	-8	2	4	/	/
Oc1ccc(-c2n[nH]c(=S)n2Cc2ccco2)cc1	5	0	-1	0	/	/
CC(C)(C)OC(=O)N1CCC(N[C@@H](Cc2c[nH]c3ccccc23)C(=O)NCCc2c[nH]c3ccccc23)(C(=O)NC2CCCCC2)CC1	-100	1	4	/	/	/
COc1ccc(C(=O)OCCN(C)C2CN(Cc3cn(Cc4ccccc4Cl)nn3)S(=O)(=O)C2)cc1OC (stereo not drawn)	4	0	-1	/	/	/
Cc1occc1-c1nnc(SCC(=O)N[C@@H]2CCc3ccccc32)n1-c1ccccc1	-8	1	0	/	/	/
CCn1cc(C(=O)N2CCc3ccccc32)c(=O)c2cc(S(=O)(=O)N(C)C3CCCCC3)ccc21	-7	5	10*	3	-3	-4
Cc1cccc2[nH]c(CN(C)C(=O)C3CCC(=O)N(C4CC4)C3)nc12 (stereo not drawn)	2	-4	-1	1	/	/
O=S(Cc1cc(Oc2ccccc2)nc(-c2ccccc2)n1)c1ccccc1 (stereo not drawn)	-4	4	13*	-6	1	2
COc1ccccc1CC(=O)Nc1ccc(Cl)cc1C(=O)O	-4	-8	-6	2	/	/
C[C@@H]1ON(C)[C@H]2C[C@H]3c4[nH]c5c(-c6ccc7c(c6)OCO7)cccc5c4CCN3C(=O)[C@@H]12	-11	-20	-16	/	/	/
Cc1ccc(NC(=O)Nc2ccc3c(c2)[C@]2(CC(=O)N(CC(C)C)C2c2ccccc2)C(=O)N3C)cc1Cl (stereo partly drawn)	-22	-1	1	/	/	/
COc1ccccc1CNC(=O)N1CCC(c2nc3ccc(Cl)cc3[nH]2)CC1	-3	0	-2	/	/	/
NS(=O)(=O)c1ccc(CCNC(=O)CCCCCNc2nc(=S)[nH]c3ccccc23)cc1	8	3	10*	/	-6	-1
COC(=O)C1CN(Cc2ccc(C)cc2)CCS(=O)(=O)N1Cc1cn(Cc2ccc(C)cc2)nn1 (stereo not drawn)	-10	1	3	/	/	/
COc1ccc(C(=O)/C=C2\C(=O)Nc3ccc(Br)cc32)cc1	16	-7	-5	4	/	/
CCc1ccc(C(=O)NCc2ccc(Cl)cc2Cl)cc1	-2	6	8	-7	/	/
CC(NCc1ccc(OCc2ccc(Cl)cc2)cc1)C(O)c1ccccc1 (stereo not drawn)	1	-4	19*	-3	2	-2
C=CCN1C(=O)[C@@H](CC(=O)N2CCSCC2)[C@]2(C(=O)OC)CCCCC=C12	12	2	0	/	/	/
